Bioassay records deposited in PubChem BioAssay by Broad Institute.
The list is a sample of the results.
aSyn 5UTR act: Activators working through SNCA 5'UTR binding (MLPCN) | alpha-synuclein 5'UTR reporter, activators screen | activity score, % (tested at 7.5 µM), hits read low | 300,000 compounds, 7.1% hits; in the data active means activity score below about -60%
An asterisk follows results filed as active.

SMILES	aSyn 5UTR act
COc1cccc(-c2nnc(-c3ccco3)o2)c1	-146.8*
CCCC(=O)N1c2ccccc2C(=C2SC(C(=O)OC)=C(C(=O)OC)S2)C(=S)C1(C)C	-88.3*
O=C(Nc1ccc(Cl)c(Cl)c1)c1cccnc1	-102.3*
Cc1c(C(=O)Nc2ccc3c(c2)OCO3)oc2ccccc12	-136.6*
COc1ccc(Cc2nnc(N/N=C/c3ccc(O)cc3)[nH]c2=O)cc1OC	82.2
O=C(Cc1nc2ccccc2[nH]c1=O)c1ccccc1	-172.2*
CC(=O)N1CCN(c2ccc(NC(=O)c3cccc(C)c3)cc2)CC1	-72.8*
CCCOc1ncnc2c1[nH]c1ccc(OC)cc12	-130.3*
Cc1ccc(NC(=O)Nc2cccnc2)cc1Cl	-110.9*
O=C(CCl)Nc1c(C(=O)Nc2ccc3c(c2)OCCO3)oc2ccccc12	-139.0*
O=C1/C(=C/c2cccnc2)CCc2c1[nH]c1ccccc21	-125.8*
Cc1cc(C(=O)N/N=C/c2cccc3ccccc23)c(C)o1	-62.0*
O=C(Nc1cccnc1)C1CCN(S(=O)(=O)c2cccs2)CC1	-108.2*
O=c1c2ccccc2nnn1COc1cccc(Cl)c1	-107.4*
O=C(Nc1ccnc(-c2cccnc2)n1)c1ccc(Cl)c(Cl)c1	-63.3*
CCn1c(-c2cc(-c3ccc(OC(C)C)cc3)nc3ccccc23)n[nH]c1=S	-104.0*
CC(C)OC(=O)CSc1nc2c(cc1C#N)CCCCC2	-166.0*
O=C(NC(=S)Nc1ccc2[nH]ncc2c1)c1ccccc1	-115.0*
CCn1c(=O)oc2cc(NC(=O)CCl)ccc21	-104.0*
COc1ccc(C(=O)N/N=C/c2ccc(SC)cc2)cc1	-64.7*
Clc1ccccc1N/N=C/c1ccc2c(c1)OCO2	-176.2*
O=C(ONc1ccc(N=NC(=O)c2ccccc2O)cc1)c1ccccc1	-85.8*
Cc1cc2ccccn2c1C(=S)NC(=O)c1ccccc1	-81.8*
O=C(Nc1ccccc1)NC1CCCCCCC1	-106.2*
Cc1occc1C(=O)N/N=C/C(Br)=C/c1ccccc1	-219.2*
SMILES	aSyn 5UTR act
O=c1oc(Nc2ccccc2Cl)nc2ccccc12	-90.6*
CC1CC(c2ccccc2)=Nc2ccccc2N1 (centres undefined)	-100.5*
Cn1c(-c2ccc(Cl)cc2)cnc1N	-126.4*
CC(=O)c1c(C)[nH]c(C(=O)Nc2ccc(Cl)cc2)c1C	-194.9*
Cc1cc(NC(=O)c2ccc(NC(=O)C3CCCO3)cc2)ccc1Br (centres undefined)	-120.7*
CN(c1ccc(O)cc1)c1nc(O)c(C2=c3ccccc3=NC2=O)s1	-155.5*
Nc1ccc(Oc2cccc(Oc3ccc(N)cc3)c2)cc1	87.2
Cc1ccc(S(=O)(=O)Nc2cc(-c3nn(C)c(=O)c4ccccc34)ccc2N2CCOCC2)cc1	78.4
COCC1CCCN(C(=O)c2cc(COc3ccc(C(C)=O)cc3)on2)C1 (centres undefined)	-149.0*
CCCc1ccc(OCc2ccc(C(=O)NN)o2)c(OC)c1	-84.0*
CCOc1ccc2oc(C(=O)NC(C)(C)CC)c(C)c2c1	-117.5*
COc1ccc(-c2csc(Nc3ncccc3C)n2)cc1OC	-172.0*
C/C(=N\Nc1cc(Cl)nc(C)n1)c1ccccc1	-142.0*
c1ccc(-c2cc(-c3ccccc3)on2)cc1	-152.5*
Brc1ccc2nc(-c3c[nH]c4ccccc34)cn2c1	-163.9*
CN(c1ccc(OCC(=O)Nc2nc(-c3ccccc3)cs2)cc1)S(=O)(=O)c1ccc(F)cc1	-87.6*
O=[N+]([O-])c1ccc(NC(=S)N/C(=N/CS(=O)(=O)c2ccccc2)c2ccccc2)cc1	-92.1*
Fc1ccccc1NC(=S)N1CCC(c2ccccc2)C1 (centres undefined)	-111.1*
Nc1cc(N)nc(SCC(=O)N2CCc3ccccc32)n1	-87.5*
Nc1cc(C(=O)OCC(=O)N2CCCC2)ccc1Cl	-61.5*
O=C(Nc1ccc2nc(-c3ccco3)[nH]c2c1)c1cccs1	-190.4*
COc1ccc(C(=O)NC(=S)Nc2nc(C)cc(C)n2)cc1Br	-77.4*
O=C(NCCc1ccccc1)c1ccc(-n2cnnn2)cc1	-66.1*
S=c1nc(-c2ccccc2)oc2c1CCCC2	-144.4*
CCOC(=O)c1sc2ccccc2c1NC(=O)c1coc2ccccc2c1=O	-73.9*
SMILES	aSyn 5UTR act
Cc1ccc(C(=O)NCCC(=O)N2CCCC2)cc1	-146.3*
CCc1ccc(Nc2ncccc2C#N)cc1	-67.7*
Cc1ccc(Nc2ncccc2C(N)=O)cc1[N+](=O)[O-]	-201.0*
COc1ccc2nc(NC(=O)c3ccc4ncsc4c3)sc2c1	-133.7*
CN(C(=O)COc1ccccc1C(=O)NCCc1ccccc1)c1ccccc1	-98.1*
Nc1ncccc1OCc1ccc(Br)cc1	-158.8*
O=C(Nc1nccs1)c1cncc(Br)c1	-145.4*
